Here are results for twelve molecules from PubChem BioAssay (NCI).

Test systems include NCI-H23 lung; NCI-H226 lung; NCI-H322M lung; HOP-62 NSCLC; NCI-H460 lung; HOP-92 NSCLC; NCI-H522 lung; A549/ATCC NSCLC; 786-0 renal; COLO 205 colon.
Experiment in all cases: NCI-60 one-dose screen, 48 h (100 = growth as untreated, 0 = no growth, -100 = all killed)
Common to all, as to conditions: 10 µM unless noted

The panel holds about 83,000 compounds, 20% with a hit somewhere; the sample as a whole holds those more often.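 Each cell line was grown in a 96-well plate and treated with one concentration of compound for 48 hours. Values below 10 were considered active.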 Values without a mark were called inactive. Calls of active or inactive are those of the source.

Consider `CC/C(=N/NC(N)=O)c1ccccc1`, for which the growth with NCI-H23 lung was 98.6%; in the experiment on NCI-H226 lung, 97.8%; in the experiment with NCI-H322M lung, 102%; with HOP-62 NSCLC it was 107%; in the experiment on NCI-H460 lung it was 108%; in the experiment with HOP-92 NSCLC, 103%. Besides, the growth in the experiment on NCI-H522 lung was 99.5%; in the experiment with A549/ATCC NSCLC it was 96.4%; in the experiment with 786-0 renal, 98.5%; in the experiment with COLO 205 colon, 119%.

In the case of `Oc1ccccc1/C=N\NC(=S)Nc1ccc(F)cc1`, the growth with NCI-H23 lung is 30.4%; with NCI-H226 lung, 25.7%; with NCI-H322M lung, 30.1%; in the experiment with HOP-62 NSCLC, 36.5%; with NCI-H460 lung, 4.08% (active); in the experiment with HOP-92 NSCLC it was 46.4%. For the same molecule, the growth in the experiment with NCI-H522 lung was 21.4%; in the experiment on A549/ATCC NSCLC, 22.1%; with 786-0 renal, 16.6%; in the experiment on COLO 205 colon, 50.3%.

In the case of `CCCC(=O)N1CCCCC1CC` (stereo not given), the growth with NCI-H23 lung was 111%; in the experiment on NCI-H226 lung, 101%; in the experiment on NCI-H322M lung, 127%; with HOP-62 NSCLC it was 107%; with NCI-H460 lung, 97%; in the experiment on HOP-92 NSCLC, 74.5%. In addition, the growth in the experiment with NCI-H522 lung was 99.9%; in the experiment with A549/ATCC NSCLC, 99.6%; with 786-0 renal, 104%; in the experiment with COLO 205 colon, 116%.

Turning to `CCCCCCCC(=O)SCC/C=C/[C@@H]1CC(=O)NCc2cccc(n2)CN(Cc2ccc3ccccc3c2)CC(=O)N[C@@H](C(C)C)C(=O)O1`, the growth with NCI-H23 lung is 45.7%; with NCI-H226 lung it was 67.5%; in the experiment with NCI-H322M lung, 40%; in the experiment on HOP-62 NSCLC, 24%; in the experiment on NCI-H460 lung, 27.6%; in the experiment on HOP-92 NSCLC, 18.2%. For the same molecule, the growth was 66.1% with NCI-H522 lung, 35.3% in the experiment on A549/ATCC NSCLC, 72.1% with 786-0 renal and 33.7% in the experiment with COLO 205 colon.

As for `C=C(C)[C@@H]1CC[C@]2(C)[C@H](CC[C@@H]3[C@H]4[C@H]5OC[C@@]4(CCC5(C)C)CC[C@]32C)[C@@]1(C)CCCN`, the growth in the experiment on NCI-H23 lung is 83.3%; with NCI-H226 lung, 100%; with NCI-H322M lung, 30.9%; in the experiment on HOP-62 NSCLC, 96.3%; in the experiment with NCI-H460 lung it was -28.6% (active); in the experiment on HOP-92 NSCLC, 50.9%. For the same molecule, the growth was 97.6% in the experiment on NCI-H522 lung, 55.1% with A549/ATCC NSCLC, 49.1% in the experiment on 786-0 renal and -58.2% (active) in the experiment on COLO 205 colon.

`N#C/C(=C\c1ccc(-c2ccc(F)cc2)o1)c1nc(-c2ccco2)cs1`: the growth was 93.6% in the experiment with NCI-H23 lung; 84% with NCI-H226 lung; 93% in the experiment with NCI-H322M lung; 96.7% with HOP-62 NSCLC; 91.2% in the experiment with NCI-H460 lung; 93.9% in the experiment with HOP-92 NSCLC. Besides, the growth is 98.1% with NCI-H522 lung, 103% in the experiment with A549/ATCC NSCLC, 109% in the experiment with 786-0 renal and 108% with COLO 205 colon.

As to `Cn1c2ccccc2c2c3c(c4c5cccnc5[nH]c4c21)C(=O)N(O)C3=O`, the growth was 15.1% with NCI-H23 lung; 74.3% with NCI-H226 lung; 62.6% in the experiment with NCI-H322M lung; 15.3% in the experiment on HOP-62 NSCLC; 14.7% in the experiment on NCI-H460 lung; 78.9% in the experiment on HOP-92 NSCLC. The growth was 47.6% with NCI-H522 lung, 62.3% in the experiment on A549/ATCC NSCLC, 36.6% with 786-0 renal and 22.4% in the experiment on COLO 205 colon.

As for `C#CCC(C)(O)/C=C/C1=C(C)CCCC1(C)C` (stereo not given), the growth in the experiment with NCI-H23 lung is 94.5%; in the experiment with NCI-H226 lung, 85.4%; in the experiment on NCI-H322M lung, 99.4%; in the experiment with HOP-62 NSCLC, 96.9%; with NCI-H460 lung, 103%; with HOP-92 NSCLC, 84%. Further, the growth with NCI-H522 lung was 75.5%; with A549/ATCC NSCLC, 69.8%; with 786-0 renal it was 92.6%; with COLO 205 colon it was 113%.

Regarding `O=S(=O)(NCCCNc1cc(-c2cn(-c3ccccc3)nc2-c2cccc(O)c2)ccn1)c1ccc(F)cc1`, the growth with NCI-H23 lung was 44.4%; with NCI-H226 lung it was 54.1%; in the experiment with NCI-H322M lung it was 51.2%; with HOP-62 NSCLC, 53.8%; in the experiment on NCI-H460 lung it was 24.9%; in the experiment on HOP-92 NSCLC, 57.7%. For the same molecule, the growth in the experiment on NCI-H522 lung was 37.6%; in the experiment with A549/ATCC NSCLC, 38.8%; in the experiment on 786-0 renal, -4.8% (active); in the experiment on COLO 205 colon, -66.1% (active).

For `COc1ccc(C2=NN(c3nc(-c4ccc(OC)cc4)c(C#N)c(=O)n3C)C(=O)CC2)cc1`, the growth in the experiment on NCI-H23 lung is 99.8%; in the experiment on NCI-H226 lung, 86.1%; in the experiment on NCI-H322M lung, 91.9%; in the experiment with HOP-62 NSCLC it was 105%; in the experiment on NCI-H460 lung it was 103%; with HOP-92 NSCLC, 77.9%. The growth in the experiment with NCI-H522 lung is 94.1%; in the experiment with A549/ATCC NSCLC, 104%; in the experiment with 786-0 renal, 109%; with COLO 205 colon it was 109%.

In the case of `CCN1CCN(C(=O)[C@@]2(C)CC[C@]3(C)CC[C@]4(C)C(=CC(=O)[C@@H]5[C@@]6(C)CC[C@H](OCCC#N)C(C)(C)[C@@H]6CC[C@]54C)[C@@H]3C2)CC1`, the growth is 87.9% in the experiment with NCI-H23 lung; 89.9% with NCI-H226 lung; 106% in the experiment with NCI-H322M lung; 100% in the experiment on HOP-62 NSCLC; 99.9% with NCI-H460 lung; 70.8% with HOP-92 NSCLC. Further, the growth is 95.4% in the experiment on NCI-H522 lung, 84.1% in the experiment on A549/ATCC NSCLC, 51% in the experiment with 786-0 renal and 95.7% with COLO 205 colon.

With `COc1ccc2c(c1)C(Br)=C(CCO)C2c1ccccc1` (stereo not given), the growth is 95% with NCI-H23 lung; 100% in the experiment on NCI-H226 lung; 15.8% in the experiment on NCI-H322M lung; 22.1% with HOP-62 NSCLC; 9.69% (active) in the experiment on NCI-H460 lung; 35.5% in the experiment with HOP-92 NSCLC. The growth is 96.8% in the experiment with NCI-H522 lung, 25.1% in the experiment with A549/ATCC NSCLC, 85.4% in the experiment on 786-0 renal and 48.2% with COLO 205 colon.
